Most compounds without a hit are left out; they make up all but 2.2% or so of the library.
aSyn 5UTR inh: 5' untranslated region of α-synuclein, MLPCN primary screen; alpha-synuclein 5'UTR reporter, inhibitor activity; inhibition, % (tested at 7.5 µM); 300,000 compounds, 0.82% hits; in the data active = inhibition above about 60%; inconclusive = no clear call, values can overlap the other calls;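 note: H4 neuroglioblastoma cells stably carrying SNCA 5'UTR luciferase fusion; 0% = DMSO wells and 100% = positive control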
APP 5UTR inh: APP translation inhibition; inhibition, % at 2 µM; SH-SY5Y APP 5'UTR-luciferase reporter, luminescence; 190,000 compounds, 0.82% hits;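 active = inhibition above a set limit, derived from the sample mean plus 3 SD, cut at about 45% in these data; inconclusive = one replicate passes the limit while the other fails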
BaF3 parental: parental Ba/F3 viability inhibition as JAK2V617F counter-screen; CellTiter-Glo ATP luminescence; 220,000 compounds, 1.1% hits; inhibition, % at 5.6 µM;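 active = inhibition above a per-campaign cutoff, the mean inhibition of all tested compounds plus 3 SD, cut at about 27% in these data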;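 note: 0% = DMSO wells and 100% = JAK Inhibitor I control wells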
Ba/F3 V617F tox: reduce viability of Ba/F3 cells dependent on JAK2V617F; Ba/F3 EpoR-JAK2V617F viability, ATP luminescence; inhibition, % at 5.6 µM; 220,000 compounds, 1.1% hits; AID 1446;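 active = inhibition above the campaign mean plus 3 SD over all tested compounds, cut at about 24% in these data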;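 note: cytokine-independent growth of Ba/F3 cells driven by EpoR plus mutant JAK2; 0% = DMSO-treated cells and 100% = JAK inhibitor I control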
KLF5 inhibitor: inhibitors of KLF5 expression. DLD-1 KLF5 promoter-luciferase reporter, luminescence. inhibition, % at 5 µM. 290,000 compounds, 0.23% hits;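 active = inhibition above a per-plate limit of that plate's mean compound inhibition plus 3 SD, cut at about 60% in these data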;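 note: 0% = DMSO wells and 100% = LY294002 at 200 µM; higher means less KLF5 promoter-driven luciferase light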
IEC-6 cytotox: counter-screen for KLF5 inhibitors: cytotoxicity in IEC-6 cells. 290,000 compounds, 0.78% hits. IEC-6 cytotoxicity, luminescence viability. inhibition, % at 5 µM; in the data active = inhibition above about 22%;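 note: 0% = plate median of test compound wells and 100% = cytotoxic reference compound wells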
* hit, by the source's call.

Results for COc1cccc2c1C(=O)c1c(O)c3c(c(O)c1C2=O)C[C@@](O)(C(=O)CO)C[C@@H]3O[C@H]1C[C@H](N)[C@@H](O)[C@H](C)O1 ?
aSyn 5UTR inh: 109*

Results for Cc1cccc(OCC(=O)Nc2cc(C)c(C)cc2O)c1 ?
aSyn 5UTR inh: -112; APP 5UTR inh: -14; BaF3 parental: 4; Ba/F3 V617F tox: -1; KLF5 inhibitor: -1; IEC-6 cytotox: -2

What do the screens show for `CS(=O)(=O)N1CCN(c2c(Cl)cccc2[N+](=O)[O-])CC1`?
aSyn 5UTR inh: -38; APP 5UTR inh: 0; BaF3 parental: 51*; Ba/F3 V617F tox: 4; KLF5 inhibitor: -7; IEC-6 cytotox: 1

What do the screens show for `O=C(Nc1cccc2ccccc12)C12CC3CC(C1)CC(n1cnc([N+](=O)[O-])n1)(C3)C2`?
aSyn 5UTR inh: 73*; APP 5UTR inh: 2; BaF3 parental: 3; Ba/F3 V617F tox: -4; KLF5 inhibitor: -20; IEC-6 cytotox: 0

Results for CCn1c(C)nc2cc(C(=O)N/N=C/c3ccc(OC)cc3)ccc21 ?
aSyn 5UTR inh: 18; APP 5UTR inh: -38; BaF3 parental: -3; Ba/F3 V617F tox: -2; KLF5 inhibitor: -18; IEC-6 cytotox: -3

How did CCOc1ncccc1C(=O)OCC(=O)N(CC(C)C)c1c(N)n(Cc2ccccc2)c(=O)[nH]c1=O do in these assays?
aSyn 5UTR inh: -6

How did CCc1ccc(CCC(=O)Nc2ncc(Cc3ccccc3Cl)s2)o1 do in these assays?
aSyn 5UTR inh: -7; APP 5UTR inh: 71*; BaF3 parental: 3; Ba/F3 V617F tox: 0; KLF5 inhibitor: -17; IEC-6 cytotox: 3

How did O=C(O)c1ccc(NC(=S)NC(=O)c2ccc(-c3ccc(Br)cc3)o2)cc1 do in these assays?
aSyn 5UTR inh: -7; KLF5 inhibitor: -25; IEC-6 cytotox: 5

How did Cc1cc(C2=NNC(=NC3CC3)SC2)c(C)n1Cc1ccco1 do in these assays?
APP 5UTR inh: 47*; BaF3 parental: -2; Ba/F3 V617F tox: -5; KLF5 inhibitor: -15; IEC-6 cytotox: -2

How did CCc1ccccc1NC(=O)CN(C)C(=O)Cn1ncc(Cl)c(Cl)c1=O do in these assays?
aSyn 5UTR inh: -63; APP 5UTR inh: 97*; BaF3 parental: 3; Ba/F3 V617F tox: 3; KLF5 inhibitor: -1; IEC-6 cytotox: 9

What do the screens show for `C/C(CC(=O)Nc1ccccn1)=N\NC(=O)c1ccccc1O`?
aSyn 5UTR inh: 71*; KLF5 inhibitor: 23; IEC-6 cytotox: 9

What do the screens show for `CC1(C)CC(N2CCN(Cc3ccccc3)CC2)=CC(=[N+]2CCCCC2)C1`?
aSyn 5UTR inh: -13; BaF3 parental: 71*; Ba/F3 V617F tox: 80*; KLF5 inhibitor: 10; IEC-6 cytotox: 4

What do the screens show for `O=C(c1c[nH]c2ccccc12)C(O)C(c1ccccc1)N1CCOCC1` (centres undefined)?
aSyn 5UTR inh: -13; APP 5UTR inh: -6; BaF3 parental: 4; Ba/F3 V617F tox: -4; KLF5 inhibitor: -11; IEC-6 cytotox: -3

What do the screens show for `CCc1c(C)c(C#N)c2nc3ccccc3n2c1Cl`?
aSyn 5UTR inh: 105*; APP 5UTR inh: 95*; BaF3 parental: -3; Ba/F3 V617F tox: -6; KLF5 inhibitor: -4; IEC-6 cytotox: -6

How did O=C(Nc1ccc(Cl)c(Cl)c1)Nc1ccccc1C(=O)O do in these assays?
aSyn 5UTR inh: -8; APP 5UTR inh: -215; BaF3 parental: 45*; Ba/F3 V617F tox: 18; KLF5 inhibitor: -137; IEC-6 cytotox: -10

What do the screens show for `Cc1cc(NC(=O)c2cccc(Br)c2)n[nH]1`?
aSyn 5UTR inh: -141

How did CCOC(=O)C1=C(Cc2ccc(C)cc2)C(=O)c2ccccc2C1=O do in these assays?
aSyn 5UTR inh: -65; APP 5UTR inh: 0; BaF3 parental: 5; Ba/F3 V617F tox: 1; KLF5 inhibitor: -26; IEC-6 cytotox: 1

How did COc1ccccc1N(CC(=O)NC(C)(C)C)C(=O)CCC(=O)Nc1nccs1 do in these assays?
aSyn 5UTR inh: 5; KLF5 inhibitor: -34; IEC-6 cytotox: -7

Results for COc1ccc(OC)c(Nc2cc(C)nc3ccc(C)cc23)c1 ?
aSyn 5UTR inh: 63*

Results for NNC(=O)CCn1c2ccccc2c2ccccc21 ?
aSyn 5UTR inh: -17; APP 5UTR inh: 10; BaF3 parental: 2; Ba/F3 V617F tox: -4; KLF5 inhibitor: -3; IEC-6 cytotox: 7

Results for COc1ccc(CCN(C)C(=O)c2cc(=O)c3ccccc3o2)cc1OC ?
aSyn 5UTR inh: -11; KLF5 inhibitor: -24; IEC-6 cytotox: 2

What do the screens show for `Cc1cc(Br)ccc1N=C1NC(=O)CS1`?
aSyn 5UTR inh: 8; KLF5 inhibitor: -22; IEC-6 cytotox: 7

How did CC(C)(C)C(=O)Nc1ccc(C(=O)NCc2cccnc2)cc1 do in these assays?
aSyn 5UTR inh: -25; APP 5UTR inh: 5; BaF3 parental: 6; Ba/F3 V617F tox: 5; KLF5 inhibitor: -6; IEC-6 cytotox: 1

How did Cc1ccc(-n2ncc3c(NCCCN4CCCC4=O)ncnc32)c(C)c1 do in these assays?
aSyn 5UTR inh: -12; APP 5UTR inh: 2; BaF3 parental: 47*; Ba/F3 V617F tox: 1; KLF5 inhibitor: -10; IEC-6 cytotox: -5

Results for Cc1ccc(C(=O)Nc2cccc(C(F)(F)F)c2)cc1Nc1ncnc2nc[nH]c12 ?
aSyn 5UTR inh: 78*

How did C[C@H](NC(=O)[C@H]1N2C(=O)c3ccccc3C2SC1(C)C)C(=O)N1CCC[C@H]1C(=O)O (some centres undefined) do in these assays?
aSyn 5UTR inh: 5; KLF5 inhibitor: -15; IEC-6 cytotox: 4

What do the screens show for `Cc1cc(C)c(S(=O)(=O)NCc2ccncc2)c(C)c1`?
aSyn 5UTR inh: 18; APP 5UTR inh: 12; BaF3 parental: 34*; Ba/F3 V617F tox: 24*; KLF5 inhibitor: 1; IEC-6 cytotox: 6

Results for CC1=NN(c2nc(-c3ccc(C)cc3)cs2)C(=O)C1N=Nc1ccccc1O (centres undefined) ?
aSyn 5UTR inh: 63*; APP 5UTR inh: 52*; BaF3 parental: 8; Ba/F3 V617F tox: -2; KLF5 inhibitor: -14; IEC-6 cytotox: 0

How did O=C1/C(=N\S(=O)(=O)c2cccs2)C([n+]2cccc(Cc3ccccc3)c2)=C([O-])c2ccccc21 do in these assays?
aSyn 5UTR inh: 85*; BaF3 parental: 2; Ba/F3 V617F tox: 5; KLF5 inhibitor: -17; IEC-6 cytotox: 2

What do the screens show for `CCOc1ccc(-c2cc(CCCC(=O)NCCc3ccccc3)no2)cc1`?
aSyn 5UTR inh: 62*; APP 5UTR inh: 14; BaF3 parental: 3; Ba/F3 V617F tox: 2; KLF5 inhibitor: -15; IEC-6 cytotox: 2

Screens from PubChem.
